Most compounds without a hit are left out; they make up all but 2.9% or so of the library.
GRK2 aptamer HTS – blocks RNA aptamer binding to human GRK2; P25098; bead flow cytometry, FAM-aptamer displacement from GRK2; inhibition of aptamer binding, % at 10 µM; 330,000 tested, 0.59% active; AID 488847;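 active = inhibition of aptamer binding above 40%, roughly 3 SD of noise, on plates passing a quality check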;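 note: median bead fluorescence of bound FAM aptamer so fluorescent compounds give negative values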
MEKK3 PB1 HTS – modulators (inhibitors or enhancers) of MEK5 binding to human MEKK3 PB1 domain | Q99759 | bead-based flow cytometry, Alexa488-MEK5 binding to MEKK3; actives lie on both sides; 0 = blocked by unlabeled MEK5, 100 = vehicle | binding response (% of control), % at 10 µM | 290,000 tested, 1.4% active;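 active = binding response more than 3 SD above or below the average of its plate-row segment, actives on both sides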;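 note: Alexa488 bead fluorescence after subtracting the streptavidin-only scavenger bead signal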
Beta2AR agonist – human beta-2 adrenergic receptor agonism by FAP; response, % (test concentration not listed); Am2.2-beta2AR cells, FAP receptor internalization, flow cytometry; P07550; AID 504454; 340,000 tested, 0.43% active;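 active = response above a set limit, near 3 SD of response in nonfluorescent compounds, cut at about 42% in these data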
Target sequence (P07550 whole entry, looked up): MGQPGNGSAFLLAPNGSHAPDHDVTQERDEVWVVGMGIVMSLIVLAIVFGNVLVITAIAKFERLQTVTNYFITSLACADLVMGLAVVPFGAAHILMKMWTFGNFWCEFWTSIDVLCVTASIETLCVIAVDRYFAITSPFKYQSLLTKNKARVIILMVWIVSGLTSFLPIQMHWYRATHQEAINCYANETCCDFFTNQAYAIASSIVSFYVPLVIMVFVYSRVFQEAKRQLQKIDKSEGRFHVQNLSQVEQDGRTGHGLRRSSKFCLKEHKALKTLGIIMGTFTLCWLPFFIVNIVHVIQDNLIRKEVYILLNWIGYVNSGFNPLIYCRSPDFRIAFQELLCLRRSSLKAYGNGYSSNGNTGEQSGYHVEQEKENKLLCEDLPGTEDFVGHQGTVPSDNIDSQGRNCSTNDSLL
MEKK2 mut-MEK5 – signal of MEK5 binding to mutant human MEKK2 PB1 domain. bead flow cytometry, Alexa488-MEK5 binding to MEKK2 mutant. percent response, % at 10 µM. 290,000 tested, 0.35% active; in the data active = percent response above about 24%, passing the limit was not always enough
MEKK2wt PB1 HTS – raises or lowers MEK5 binding to wildtype human MEKK2 PB1 domain. binding response (% of control), % at 10 µM. 290,000 tested, 1.1% active. AID 1531. bead flow cytometry, Alexa488-MEK5 binding to MEKK2 WT; actives lie on both sides; in the data active = binding response below about 67% or above about 130%
GRK2 CP1 – human GRK2 inhibition confirmation, cherry pick 1; shares compounds with GRK2 aptamer HTS; bead-bound GRK2, FAM-aptamer displacement, flow cytometry; aptamer displacement, % at 10 µM; 2,000 tested, 4% active; AID 504451;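 active = aptamer displacement above 40%, near three times the noise of non-fluorescent compounds, on plates passing quality checks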;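 note: negative values mostly reflect intrinsic compound fluorescence rather than true enhancement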
Aptamer quench – fluorescent aptamer quenching in GRK2 counter-screen dose response | shares compounds with GRK2 aptamer HTS | Fluorescent RNA aptamer beads, flow cytometry; stronger effect = higher value | fluorescence change (kMESF span), kMESF (no concentration beside the values) | 110 tested, under 10 active | AID 504521;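 active = compounds whose bead fluorescence drops by more than 37 kMESF across the dose range, marking them as dye quenchers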
FAM quench CP1 – counter-screen for GRK2 aptamer inhibitors: fluorescent aptamer quenchers; AID 504580; Carboxyfluorescein RNA aptamer on beads, flow cytometry quenching; stronger effect = lower value; fluorescence response (% of DMSO), % at 10 µM; shares compounds with GRK2 aptamer HTS; 2,000 tested, under 10 active;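 active = compounds that quench the bead-bound fluorescent RNA probe, cutting fluorescence to under half of the solvent control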;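 note: counterscreen run without GRK2 so only probe quenching by compound is measured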
GRK2 CP2 – confirmation of human GRK2 inhibitors binding RNA aptamer site; inhibition of aptamer binding, % at 10 µM; bead-bound GRK2, FAM-aptamer displacement, flow cytometry; shares compounds with GRK2 aptamer HTS; 360 tested, under 10 active;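 active = inhibition of aptamer binding above 40%, about triple the noise seen with nonglowing compounds, on plates passing quality control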;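 note: negative values mostly come from compounds that fluoresce themselves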
FAM quench SP – counter-screen for GRK2 binding hits: quenchers of fluorescent RNA aptamer; shares compounds with GRK2 aptamer HTS; carboxyfluorescein RNA aptamer beads, flow cytometry quenching; stronger effect = lower value; fluorescence response vs DMSO, % at 10 µM; 360 tested, under 10 active; AID 588494;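 active = response vs DMSO under 50%, meaning signal dropped by over half, treated as fluorescence quencher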;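 note: labelled aptamer on streptavidin beads without GRK2 as a quench counter-screen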
FAM quench DR – counter-screen for GRK2 aptamer binding inhibitors: aptamer fluorescence quenching | Bead-bound FAM RNA aptamer fluorescence quenching, flow cytometry; stronger effect = lower value | shares compounds with GRK2 aptamer HTS | fluorescence ratio to DMSO, % at 11.1 µM | 35 tested, under 10 active;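 active = compounds that dim the fluorescent label, raw bead signal shifting by over 33 units between lowest and highest dose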
A number is an active result; – = inactive; · = not tested or not shown.

SMILES	GRK2 aptamer HTS	MEKK3 PB1 HTS	Beta2AR agonist	MEKK2 mut-MEK5	MEKK2wt PB1 HTS	GRK2 CP1	FAM quench CP1	others
COc1ccc(Oc2c(C(F)(F)F)oc3cc(OCC(=O)O)ccc3c2=O)cc1	–	–	–	–	–	·	·
CCOc1ccc(CC(=O)NCc2ccc3c(c2)cc(C)n3C)cc1	–	–	–	–	–	–	–
COc1ccc(-c2nc3ccccc3c(=O)n2CC(C)C)cc1	98.0	–	–	–	–	–	–
CC1CCN(S(=O)(=O)c2ccc3c(c2)c(=O)c(C(=O)NCc2ccco2)cn3C)CC1	–	–	–	–	–	·	·
Cc1ccccc1-c1nc(-c2ccc(NC(=O)c3ccc4c(c3)OCO4)cc2)no1	–	–	–	–	–	·	·
O=C(CCc1n[nH]c(=O)[nH]c1=O)N/N=C/c1ccco1	44.0	–	–	–	–	–	–
CCc1nn(CC(=O)NCCC2=CCCCC2)c(=O)c2cc3cc(F)ccc3n12	–	–	–	–	–	·	·
COC(=O)c1[nH]c2ccc(C)cc2c1NC(=O)CN1CCCc2ccccc21	89.0	–	–	–	-9.0	–	–
CC(CC(=O)Nc1ccc(Br)cc1F)S(=O)(=O)c1ccc2c(c1)NC(=O)CO2 (configuration not stated)	–	–	–	–	–	·	·	GRK2 CP2=–;FAM quench SP=–
Cc1ccc(NC(=O)CC2(CC(=O)O)CCCC2)c(C)c1	–	–	–	–	–	·	·
CCOC(=O)N1CCC(NC(=O)c2ccc3c(c2)N=C(C)c2c(C)ccc(C)c2S3)CC1	–	–	–	–	–	·	·
CC(C)(C)c1ccc(S(=O)(=O)N2CC(C(=O)O)Oc3ccc(Cl)cc32)cc1 (configuration not stated)	–	–	–	–	–	·	·
Cc1cc(C)n(/N=C/c2c[nH]c3ccccc23)c(=O)c1C#N	65.0	–	–	–	–	–	–
CCOc1ccc(-c2c(C(=O)N/N=C/c3cccnc3)nnn2-c2nonc2N)cc1	–	–	–	–	–	·	·
COc1ccc(CN(C(=O)c2cccc(OC)c2)C2CCS(=O)(=O)C2)cc1 (configuration not stated)	–	–	–	–	–	·	·
O=C(c1ccc(Cl)cc1)n1c(NCc2ccccc2)n[nH]c1=S	65	–	–	–	–	–	–
COc1ccccc1NS(=O)(=O)c1cccc(C(=O)OCC(=O)NC2CC2)c1	59.0	·	–	·	·	–	–
O=C(CCS(=O)(=O)c1ccccc1)Nc1nncs1	54	–	–	–	–	–	–
NCCCC[C@H]1NC(=O)[C@H](CCC(=O)O)NC(=O)c2cc([N+](=O)[O-])cc(I)c2OCC[C@@H](C(N)=O)NC1=O	56.0	–	·	–	–	–	–
O=C(NCc1ccccc1F)C1CCCN(S(=O)(=O)N2CCOCC2)C1 (configuration not stated)	–	–	–	–	–	–	–
CCOc1cc(N2CCOCC2)c(OCC)cc1NC(=O)c1cc(S(=O)(=O)N2CCOCC2)ccc1Cl	·	·	–	·	·	–	–
O=C(CSc1nc2ccccc2c(=O)n1-c1ccccc1Cl)NC1CCS(=O)(=O)C1 (configuration not stated)	–	·	–	·	·	·	·
O=C(OCc1nnc(-c2ccc(Cl)cc2)o1)c1ccc(O)cc1	–	–	–	–	–	·	·
COC(=O)c1ccc(C(C(=O)NC2CCCCC2)N(C(=O)Cc2cccs2)C2CC2)cc1 (configuration not stated)	86.0	–	–	–	–	–	–
COC(=O)Cc1c(O)ccn(Cc2ccc3c(c2)OCO3)c1=O	–	–	–	–	–	·	·
SMILES	GRK2 aptamer HTS	MEKK3 PB1 HTS	Beta2AR agonist	MEKK2 mut-MEK5	MEKK2wt PB1 HTS	GRK2 CP1	FAM quench CP1	others
O=C(NCC1CCCO1)C1CCCN(Cc2cnn(-c3ccccc3)c2-n2cccc2)C1 (configuration not stated)	–	–	–	–	–	–	–
c1ccc(CN(CC2=NCCN2)c2ccccc2)cc1	–	–	–	–	–	–	–
COc1cccc(C(=O)NCC(=O)N/N=C/c2ccc3c(c2)OCO3)c1	–	–	–	–	–	·	·
CC12C(=O)N(c3ccccc3C(=O)O)C(=O)C1C1C=CC2C1 (configuration not stated)	79	–	–	–	–	–	–
O=C(CN1CCc2ccccc21)NC(=O)NCc1ccccc1	42.0	–	–	–	–	70.1	–	Aptamer quench=–;FAM quench DR=–
COc1cccc(N=C2CC(C)(C)CC(=O)/C2=C(/O)c2ccccc2)c1	95	–	–	–	–	–	–
O=C(NCCCOc1ccc([N+](=O)[O-])cc1Cl)OCc1ccccc1	·	·	–	·	·	·	·
NC(=O)c1cc([N+](=O)[O-])ccc1N1CCN(Cc2ccccc2)CC1	–	–	–	–	–	·	·
CC(=O)N1CCN(c2nc3ccc([N+](=O)[O-])cc3s2)CC1	–	–	–	–	–	·	·
CCC(C)c1ccc(NC(=S)N2CCN(C(=O)C3CCCO3)CC2)cc1 (configuration not stated)	74	–	–	–	–	·	·	GRK2 CP2=–;FAM quench SP=–
CC(Cl)C(=O)Nc1ncc(C(F)(F)F)cc1Cl (configuration not stated)	52.0	–	–	–	–	–	–
CC(C)CCNC(=O)CCn1c(=S)oc2ccccc21	43.0	–	–	–	–	–	–
O=C(COC(=O)Cc1ccc(Cl)cc1)NCc1ccc2c(c1)OCO2	·	·	–	·	·	·	·
COc1ccc(C(=O)N/C(=C\c2cn(S(=O)(=O)N(C)C)c3ccccc23)C(=O)NCCN2CCOCC2)cc1	–	–	–	–	–	·	·
Cc1cc(C)nc(NS(=O)(=O)c2ccc(NC(=O)Cc3ccccc3)cc2)n1	–	–	–	–	–	·	·
CC1CC(C)CN(S(=O)(=O)c2ccc(C(=O)N3CCN(c4ccccc4)CC3)cc2)C1 (configuration not stated)	–	–	–	–	–	–	–
O=C(Cn1cc(C(=O)c2cccs2)c2ccccc21)NCc1ccc2c(c1)OCO2	69	–	–	–	–	–	–
O=C(Nc1ccccc1C(=O)Nc1ccc(Br)cn1)c1ccccc1Cl	44.0	·	–	·	·	·	·	GRK2 CP2=–;FAM quench SP=–
